Sampled rows, rich in hits. Any-hit rate of the full collection: about 0.81%.
Bim-Bcl-2 = inhibitors of Bim-Bcl-2 binding, primary screen, biochemical, multiplexed, human Bcl-2 family; AID 950, 2007; 190,000 tested, 0.06% active; Apoptosis regulator Bcl-2 (Homo sapiens), P10415; Bead-based flow cytometry, Bim peptide-Bcl-2 binding; inhibition, % at 10 µM; in the data active means inhibition above about 40%;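 further: 0% = no compound wells with probe peptide and 100% = reference peptide inhibitor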
Bim-Bcl-W = inhibitors of Bim binding to Bcl-W, primary screen, biochemical, multiplexed, bead-based flow cytometry. Bim peptide-Bcl-W binding. inhibition, % at 10 µM. 190,000 tested, 0.02% active;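 further: 0% = bound tracer without compound and 100% = peptide blocker; higher means less fluorescent Bim peptide bound to Bcl-W beads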
Bfl-1 Bim block = inhibitors of Bim binding to Bfl-1, primary screen, biochemical, multiplexed, bead-based flow cytometry; 190,000 tested, 0.12% active; AID 1008, 2008; inhibition, % at 10 µM; Bim-Bfl-1 binding inhibition;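 further: 0% = wells without compound plus tracer and 100% = blocker peptide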
Target sequence (Q16548 whole entry, looked up): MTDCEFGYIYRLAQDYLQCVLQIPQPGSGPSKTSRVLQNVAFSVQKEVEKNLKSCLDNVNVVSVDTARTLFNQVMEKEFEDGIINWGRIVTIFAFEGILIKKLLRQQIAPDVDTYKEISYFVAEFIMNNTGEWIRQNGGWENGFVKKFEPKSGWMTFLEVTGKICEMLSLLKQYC
Bim-Bcl-B = inhibitors of Bim-Bcl-B binding, primary screen, biochemical, multiplexed, human Bcl-2 family | Bcl-2-like protein 10 (Homo sapiens), Q9HD36 | bead-based flow cytometry, Bim peptide-Bcl-B binding | inhibition, % at 10 µM | 190,000 tested, 0.073% active | AID 951, 2007;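 further: 0% = tracer peptide without compound and 100% = reference inhibitor peptide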
Target sequence (Q9HD36 whole entry, looked up): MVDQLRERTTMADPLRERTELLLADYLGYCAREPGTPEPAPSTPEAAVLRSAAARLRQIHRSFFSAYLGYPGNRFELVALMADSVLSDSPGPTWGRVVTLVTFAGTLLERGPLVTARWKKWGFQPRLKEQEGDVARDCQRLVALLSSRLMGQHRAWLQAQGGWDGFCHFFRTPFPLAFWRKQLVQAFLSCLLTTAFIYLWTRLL
Bcl-XL Bim block = inhibitors of Bim-Bcl-XL binding, primary screen, biochemical, multiplexed, bead flow cytometry, human Bcl-XL. Bcl-2-like protein 1 (Homo sapiens), Q07817. Bim peptide-Bcl-XL binding, fluorescence. inhibition, % at 10 µM. 190,000 tested, 0.04% active. AID 1007, 2008
Target sequence (Q07817 whole entry, looked up): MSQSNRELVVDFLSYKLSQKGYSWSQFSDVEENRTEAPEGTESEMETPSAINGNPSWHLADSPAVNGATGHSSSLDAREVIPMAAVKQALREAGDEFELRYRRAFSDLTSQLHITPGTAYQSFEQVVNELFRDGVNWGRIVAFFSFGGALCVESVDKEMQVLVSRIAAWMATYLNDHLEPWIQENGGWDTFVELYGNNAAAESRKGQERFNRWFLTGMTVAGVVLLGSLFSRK
Bcl-xL primary = inhibitors of human Bcl-xL, primary screen, biochemical, fluorescence polarization, HTS; Bcl-2-like protein 1 (Homo sapiens), Q07817; GST-Bcl-xL / FITC-Bim BH3 peptide fluorescence polarization; inhibition, % at 10.9 µM; 320,000 tested, 0.7% active; AID 2129, 2009;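 active means inhibition above the mean of all tested compounds plus 3 SD, cutoff set per campaign, cut at about 30% in these data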;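 further: 0% = DMSO wells and 100% = unlabeled Bim-BH3 peptide competitor; inhibitors lower millipolarization by displacing the labeled peptide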
Active calls of the source: *; · = no result shown; + = active, no number. Unless noted, no stated cut-off is given here; in the data, active means inhibition above about 40%.

SMILES | Bim-Bcl-2 | Bim-Bcl-W | Bfl-1 Bim block | Bim-Bcl-B | Bcl-XL Bim block | Bcl-xL primary
CN1C(C)(C)CC(NC(=O)c2ccco2)CC1(C)C | · | · | · | · | · | 3.8
CC(C)Cn1cnc2c1c(=O)n(CC(=O)NC(=O)NC(C)(C)C)c(=O)n2Cc1ccccc1 | · | · | · | · | · | 5.3
O=C1COc2ccc(C(=O)COC(=O)c3cc(S(=O)(=O)N4CCOCC4)ccc3F)cc2N1 | · | · | · | · | · | 60.2*
COc1ccc(N2C(=O)/C(=C/c3cccs3)NC2=S)cc1 | 2.0 | 4.0 | 45.0* | -28.0 | -7.0 | 0.3
CCOc1ccccc1CN1CCNC(=O)C1CC(=O)N(C)Cc1cnccn1 (configuration not stated) | · | · | · | · | · | 11.1
CCCn1c(SCC(=O)NC(=O)NC(C)(C)C)n[nH]c1=O | 0.0 | -1.0 | 4.0 | 2.0 | -1.0 | 0.6
N#Cc1cc(C(=O)c2ccccc2O)cn(-c2nccs2)c1=O | 3.0 | 4.0 | 5.0 | 2.0 | 0.0 | 32.3*
O=c1[nH]c(=O)c2nnc(N/N=C\c3ccc(O)cc3)nc2[nH]1 | 13.0 | 28.0 | 6.0 | 25.0 | 44.0* | 6.4
CC(=O)Nc1ccc2nc3c(=O)n(C)c(=O)n(C)c3nc2c1 | · | · | · | · | · | 131.8*
O=C(NC1CCCCC1)Sc1ccc(Cl)cc1 | -3.0 | -3.0 | -10.0 | -4.0 | -5.0 | 0.0
Cc1ccc(NC(=O)CC2S/C(=N/N=C/c3c[nH]c4ccccc34)NC2=O)cc1 (configuration not stated) | 25.0 | 28.0 | 42.0* | 27.0 | 33.0 | -0.8
CC(C)(C)c1ccc(C(=O)Nc2cccc3ncccc23)cc1 | · | · | · | · | · | 81.1*
Cn1c(SCC(=O)Nc2ccccc2Oc2ccccc2)nnc1C1CC1 | · | · | · | · | · | 0.1
CC1=C(C(N)=O)C(c2ccc(Br)cc2)n2nc(CCCO)nc2N1 (configuration not stated) | · | · | · | · | · | -22.7
CSCC(C)N1CCC(n2nccc2NC(=O)CCCc2ccccc2)CC1 (configuration not stated) | · | · | · | · | · | 99.0*
CN(CC(=O)Nc1ccccc1C(F)(F)F)C(=O)C1=COCCO1 | · | · | · | · | · | -1.5
COc1cccc(N/C=C/C(=O)c2ccc(Br)cc2)c1 | · | · | · | · | · | 0.2
CCN(CC)C1=CC2=CC(=C(C#N)C#N)CCC2CC1 (configuration not stated) | -1.0 | -1.0 | -1.0 | -1.0 | -3.0 | 51.8*
CC(=O)[C@@H]1[C@@H]2C(=O)N(Cc3ccccc3)C(=O)[C@@H]2C2c3ccccc3C=CN21 (some centres not stated) | -1.0 | -4.0 | 2.0 | -6.0 | 0.0 | 46.4*
O=C(CSc1nnc(NC2CCCCC2)s1)N1CCOCC1 | · | · | · | · | · | -7.2
CCNc1nc(NC(N)=S)nc(NC(C)(C)C)n1 | 1.0 | 0.0 | -2.0 | -19.0 | -1.0 | -11.1
CN1Cc2sc(N)c(C#N)c2CC1(C)C | 0.0 | 0.0 | -4.0 | -3.0 | -2.0 | 60.6*
CCn1c2ccccc2c2cc(NC(=O)CNCc3ccccc3OC)ccc21 | · | · | · | · | · | 3.7
CC(C)(C)NC(=O)CCN(/N=C/c1ccc([N+](=O)[O-])o1)C1=NS(=O)(=O)c2ccccc21 | 22.0 | 36.0 | 19.0 | 27.0 | 53.0* | 6.8
CCCc1c(C(=O)Nc2cc(C)on2)cnn1-c1ccccc1 | · | · | · | · | · | 8.9
SMILES | Bim-Bcl-2 | Bim-Bcl-W | Bfl-1 Bim block | Bim-Bcl-B | Bcl-XL Bim block | Bcl-xL primary
CCOc1cccc(C2C(C(=O)c3ccc(C)o3)=C(O)C(=O)N2c2nccs2)c1 (configuration not stated) | 3.0 | 0.0 | 1.0 | 1.0 | 0.0 | 121.2*
Cc1ccc2c(c1)c1c3n2CCN(C(=O)CN2CCN(C)CC2)C3CCC1 (configuration not stated) | -1.0 | -2.0 | -5.0 | -1.0 | 1.0 | 1.7
CN1c2ccccc2N(C)C1(C)c1ccccc1 | 6.0 | 7.0 | 10.0 | 0.0 | 0.0 | 69.0*
Cc1nnc(C)c2c(C)n(-c3ccccc3N)c(C)c12 | -3.0 | 1.0 | -4.0 | -2.0 | -2.0 | 95.8*
CC(C)c1cc(Nc2cccc(O)c2)cc(C(C)C)c1O | · | · | · | · | · | 139.9*
CC(=O)Nc1ccc(Nc2c3c4c(cccc4n(C)c2=O)C(=O)c2ccccc2-3)cc1 | -2.0 | -5.0 | 0.0 | -2.0 | -4.0 | +
CCOc1ccc(/C=C2\SC(=S)N(CC(=O)N(CCO)C(C)(C)C)C2=O)cc1 | 0.0 | 5.0 | -5.0 | 1.0 | 3.0 | 5.0
CCN1CCN(CC(=O)Nc2ccc(N(C)C)cc2)CC1 | · | · | · | · | · | 4.2
Cc1noc(C)c1COc1ccc(C(=O)Nc2cccnc2)cc1 | 15.0 | 20.0 | 1.0 | 43.0* | 19.0 | ·
CCOc1ccc(NC(=O)Nc2ccc(Cc3ccncc3)cc2)cc1 | · | · | · | · | · | 35.8*
CN1C(=O)c2cccc(NCCCN3C(=O)c4ccccc4C3=O)c2C1=O | -2.0 | -1.0 | -3.0 | -3.0 | 0.0 | 23.6
COc1ccccc1C1=CC(=O)CC(C)(C)C1=O | · | · | · | · | · | 2.8
CCCN(CCC)C(=O)c1ccc2c(c1)N(CC)C(=O)c1ccccc1S2(=O)=O | · | · | · | · | · | 116.8*
O=C(Nc1c2ccccc2nc2ccccc12)C(Cl)(Cl)Cl | 0.0 | 8.0 | -5.0 | -3.0 | 4.0 | 36.5*
CCOC(=O)C1CCCN(C(=O)C2c3ccccc3Oc3ccccc32)C1 (configuration not stated) | -10.0 | -3.0 | -18.0 | -9.0 | -12.0 | +
COc1ccccc1C(=O)N(Cc1ccc(Cl)cc1)C1CCS(=O)(=O)C1 (configuration not stated) | · | · | · | · | · | -1.0
O=C(Nc1ccc2nc3ccccc3nc2c1)c1ccc(Br)cc1 | · | 3.0 | 0.0 | -11.0 | -1.0 | 30.0
CC1(C(=O)N(CC(=O)NC2CCCC2)Cc2ccco2)CC(=O)N=C2C=CC=CN21 (configuration not stated) | 88.0* | 23.0 | · | · | 25.0 | 5.3
Cc1ccc(C2C3=C(CCCC3=O)Nc3c2c(C)nn3-c2ccccn2)o1 (configuration not stated) | -4.0 | 2.0 | -2.0 | 0.0 | 0.0 | 2.0
Cc1cc2ccccc2n1CCNC(=O)c1ccc(Br)o1 | 6.0 | 4.0 | 5.0 | -5.0 | 3.0 | 34.2*
O=C(N/N=C/c1cccn1-c1ccc([N+](=O)[O-])cc1)C(O)c1ccccc1 (configuration not stated) | -7.0 | 2.0 | -11.0 | -8.0 | -6.0 | 5.0
N#Cc1ccc(S(=O)(=O)N2CCN(Cc3cccs3)CC2)cc1 | · | · | · | · | · | -2.8
COc1ccc(C(=O)NCCCOc2cccc(NC(C)=O)c2)cc1 | · | · | · | · | · | 4.9
O=C(CSc1nc2ccc(Nc3nc(N4CCCC4)nc(N4CCCC4)n3)cc2s1)NCc1ccco1 | · | · | · | · | · | 6.5
CCOC(=O)CC1=C(C(=O)OCC)C(c2ccc(C)o2)C(C#N)=C(N)O1 (configuration not stated) | -4.0 | 0.0 | -3.0 | -6.0 | -2.0 | 37.3*
Cn1c(=O)c(NCCO)c2c3c(cccc31)C(=O)c1ccccc1-2 | -7.0 | 0.0 | -18.0 | 0.0 | -2.0 | 114.3*
